# Molecular target: LIM domain kinase 1 (Homo sapiens) (UniProt P53667)
# Conditions: at 1 µM
# Sequence of LIM domain kinase 1 (Homo sapiens) (P53667 whole entry, looked up, the tested form may be a part): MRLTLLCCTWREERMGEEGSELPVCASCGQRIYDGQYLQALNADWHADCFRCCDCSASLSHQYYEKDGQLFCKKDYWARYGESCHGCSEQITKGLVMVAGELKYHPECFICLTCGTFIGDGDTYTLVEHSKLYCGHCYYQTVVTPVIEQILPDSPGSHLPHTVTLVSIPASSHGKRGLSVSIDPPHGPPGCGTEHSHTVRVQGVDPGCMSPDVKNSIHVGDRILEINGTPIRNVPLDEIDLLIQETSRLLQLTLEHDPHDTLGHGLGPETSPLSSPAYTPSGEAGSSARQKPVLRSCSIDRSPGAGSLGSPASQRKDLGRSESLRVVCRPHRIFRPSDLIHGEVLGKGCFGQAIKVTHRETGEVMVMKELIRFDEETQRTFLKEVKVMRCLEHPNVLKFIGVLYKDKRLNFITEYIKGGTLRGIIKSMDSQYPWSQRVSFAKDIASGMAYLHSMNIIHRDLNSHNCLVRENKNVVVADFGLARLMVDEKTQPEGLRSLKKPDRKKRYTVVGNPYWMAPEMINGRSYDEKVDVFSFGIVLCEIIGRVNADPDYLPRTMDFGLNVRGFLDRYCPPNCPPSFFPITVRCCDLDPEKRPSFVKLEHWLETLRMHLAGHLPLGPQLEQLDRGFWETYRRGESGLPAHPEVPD
row,SMILES,residual activity
1,CCN(CC)CCCCN1c2ccccc2Oc2ccc(Cl)cc21,133%
2,O=C1NC(=O)c2cc(Nc3ccc(F)cc3)c(Nc3ccc(F)cc3)cc21,100%
3,COc1cccc(-c2cc(=O)c3ccccc3o2)c1N,93%
4,c1ccc(-c2n[nH]c3c2oc2ccccc23)cc1,88%
5,N#C/C(=C(\N)Sc1ccc(N)cc1)c1ccccc1C(F)(F)F,91%
6,CC(=O)c1ccc(N2CCOCC2)cc1O,104%
7,COc1cc2ncnc(Nc3ccc(O)c(Br)c3)c2cc1OC,78%
8,O=C1Nc2cc(Br)ccc2/C1=C1/Nc2ccccc2/C1=N\O,33%
9,COc1cc2ncnc(Nc3ccc(NC(=O)c4ccccc4)cc3)c2cc1OC,110%
10,Nc1cccc(-c2cc3c(Oc4cccc(O)c4)ncnc3[nH]2)c1,14%
11,CCC(=O)Nc1ccc2ncnc(Nc3cccc(Br)c3)c2c1,97%
12,CCN(CC)C(=O)c1ccc(Nc2nc(OCC3CCCCC3)c3nc[nH]c3n2)cc1,39%
13,CN(C)CCCn1cc(C2=C(c3c[nH]c4ccccc34)C(=O)NC2=O)c2ccccc21,117%
14,O=C1Nc2ccccc2/C1=C1/Nc2ccccc2/C1=N\OCCC(O)CO (centres undefined),42%
15,CC[n+]1c(/C=C/N(C)c2ccccc2)n(-c2ccccc2)c2ccc(-c3nc4ccccc4s3)cc21,124%
16,CC(C)n1cnc2/c(=N/c3cccc(Cl)c3)nc(NCCO)[nH]c21,96%
17,Oc1ccc(-c2nc(-c3ccc(F)cc3)c(-c3ccncc3)[nH]2)cc1,101%
18,CC(=O)O/N=C1\C(=C2\C(=O)Nc3cc(Br)ccc32)Nc2ccccc21,83%
19,O=C1NC(=O)c2c1c1c3ccccc3[nH]c1c1[nH]c3cc(Br)ccc3c21,99%
20,CNc1cc2c(Nc3cccc(Br)c3)ncnc2cn1,102%
21,CO[C@H]1C[C@@H]2CC[C@@H](C)[C@@](O)(O2)C(=O)C(=O)N2CCCC[C@H]2C(=O)O[C@H]([C@H](C)C[C@@H]2CC[C@@H](O)[C@H](OC)C2)CC(=O)[C@H](C)/C=C(\C)[C@@H](O)[C@@H](OC)C(=O)[C@H](C)C[C@H](C)/C=C/C=C/C=C/1C,102%
22,Cn1cc(/C=C2\C(=O)Nc3ccc(S(N)(=O)=O)cc32)c2ccccc21,101%
23,CO[C@H]1[C@@H](OC)C[C@H](C)[C@@H](OC)C2=CC(=O)C=C(NC(=O)/C(C)=C/C=C/[C@H](OC)[C@@H](OC(N)=O)/C(C)=C/[C@@H]1C)C2=O,109%
24,N#Cc1cnc2cnc(NCc3cccnc3)cc2c1Nc1ccc(F)c(Cl)c1,42%
25,O=[N+]([O-])c1ccc(-c2nc(-c3ccc(F)cc3)c(-c3ccncc3)[nH]2)cc1,96%
26,Oc1ccc(Nc2nc(-c3ccc(Cl)cc3)cs2)cc1,102%
27,c1ccc2c(-c3ccncc3)c[nH]c2c1,98%
28,Cc1cc(Nc2nc(-c3ccccc3)nc3ccccc23)n[nH]1,51%
29,COc1cc2ncnc(Nc3ccc(Oc4ccccc4)cc3)c2cc1OC,78%

# Reference: ChEMBL document CHEMBL2218924, “A broad activity screen in support of a chemogenomic map for kinase signalling research and drug discovery” (Biochem J, 2013)
